Out of some 1,800 compounds screened, fewer than 10 were called active. Another 16% or so got no clear call; they are omitted.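 How the source made its calls: active means compound lowering the normal-ribosome reporter at least twice as much as the humanized-ribosome reporter, growth loss under a set limit; inconclusive means no clear call, values can overlap the other calls; inactive means the rest.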 A selection follows. Entries with a potency or affinity are not part of this list.
Experiment: E. coli strain growth, wild-type against G2058 humanized RFP mutant – G2058 mutant RFP vs wild-type GFP, cherry-pick, two tests, dose response (AID 1035470)
Settings: E. coli WT-GFP vs G2058-humanized RFP, fluorescence, 24 h; series mostly up to 50 µM

outcome, inactive:
COC(=O)c1ccsc1NC(=O)c1cccc(OC)c1, O=[N+]([O-])c1ccc(O)c(CSc2nnnn2-c2ccccc2)c1, COCC(C)NC(=O)c1nn(Cc2ccccc2)c(=O)c2ccccc12 (configuration not stated), Cc1ccc(NC(=O)C[n+]2cc(-c3ccccc3)n3c2CCC3)c(C)c1, COc1cc(OC)c(NS(=O)(=O)c2cccc(C(=O)OCC(=O)NCC3CCCO3)c2)cc1Cl (configuration not stated), Cc1ccc(Nc2nc(C(=O)NCC3CCCO3)cs2)cc1 (configuration not stated), CCOC(=O)c1cccc(OS(=O)(=O)Cc2ccccc2)c1, Cc1ccc(S(=O)(=O)NCc2c(-c3ccccc3)noc2C)cc1, Cc1ccc(NC(=O)COC(=O)CCNS(=O)(=O)c2c(Cl)cccc2Cl)cc1, CC1CCN(C(=O)COC(=O)c2ccccc2NC(=O)c2ccco2)CC1, CCc1cccc(NC(=O)c2ccc3c(=O)n4c(nc3c2)CCCCC4)c1, Cc1cc(C)cc(NC(=O)COC(=O)CC2CCCC2)c1, CCn1c(COc2cccc(OC)c2)nnc1SCC(=O)Nc1cc(OC)ccc1OC, COc1ccc(S(=O)(=O)N2CCOc3ccccc32)cc1, COc1ccc(-n2nc3cc(N)c(Br)cc3n2)cc1, COC(=O)[C@]1(Sc2ccc(C)cc2)CC(=O)N[C@@H]1c1ccccc1, O=C(CSc1nc2ccccc2n1S(=O)(=O)c1cccc([N+](=O)[O-])c1)NCCc1ccccc1, S=c1[nH]nc(-c2ccc3ccccc3n2)n1-c1ccc2c(c1)OCCO2, Cc1ccnc(NS(=O)(=O)c2ccc(NC(=O)c3ccc4c(c3)OCCO4)cc2)n1, COc1ccc(OC)c(-c2nn(-c3ccccc3)cc2C(=O)N2CCc3ccccc3C2)c1, COC(=O)c1sccc1NC(=O)CNC(=O)c1ccccc1, Cc1c(Cc2ccccc2)sc(NC(=O)Cc2ccccc2)c1C(N)=O, O=C(Cc1c(F)cccc1Cl)N(Cc1ccccc1)c1ccccn1, Cc1ccoc1C(=O)Nc1ccc2ccccc2c1, Cc1cc(CNC(=O)c2cc(-c3ccccc3)nc3ccccc23)nn1C, Cc1cccc(-c2nsc(SCC(=O)NCC3CCCO3)n2)c1 (configuration not stated), Cc1ccc2nc(N(CCN(C)C)C(=O)C3CCN(S(=O)(=O)c4cccs4)CC3)sc2c1, COc1ccc(-c2csc(NC(=O)c3ccoc3C)n2)cc1, CCC1CCCCN1C(=O)CSc1nnc(-c2cccc(Cl)c2)o1 (configuration not stated), CCc1nc2ccccc2c(C(=O)OCC(=O)NC(=O)c2cccn2C)c1C, Cc1ccc(Cc2c(-c3ccc(C#N)cc3)nc3ccc(Br)cn23)cc1, CCOC(=O)c1cnc2ccc(OCC)cc2c1NCCCN1CCOCC1, CCOC(=O)C(CC)Sc1cc(C)nc2ccc(OC)cc12 (configuration not stated), COc1ccc(C(=O)COc2ccc(F)cc2)c(O)c1, Cc1cccc(-c2cc3nc4c(c(N5CCOCC5)n3n2)CCCC4)c1, Cc1cccc(NS(=O)(=O)c2cc3c(cc2C)NC(=O)CO3)c1, Cc1cccc(OCCn2c(=O)oc3ccc(C)cc32)c1, CC(=O)Nc1cccc(NC(=O)CCN2C(=O)c3ccccc3S2(=O)=O)c1, c1cncc(-c2nc3cc4ccccc4cc3[nH]2)c1, Cc1ccccc1S(=O)(=O)c1cc2ccccc2nc1N, COc1ccccc1-c1noc2ncnc(Nc3ccccc3C)c12, COc1ccccc1Cc1c(-c2ccc(F)cc2)nc2ccc(Br)cn12, COc1ccc(-c2nc(C3CCCCC3)no2)cc1OC, c1ccc(Sc2ncnc3ccccc23)cc1, COc1cccc(NC(=O)C(C)SCc2ccccc2)c1 (configuration not stated), Cc1cc(Br)ccc1NC(=O)c1ccco1, O=C(CSCc1cnn(-c2ccccc2)c1-n1cccc1)NCc1cccnc1, O=C(Nc1ccc(Cl)c(Cl)c1)c1ccc(Cl)c(Cl)c1, O=[N+]([O-])c1ccc2nc(-c3ccccc3[N+](=O)[O-])[nH]c2c1, O=c1c2ccccc2nc(SCc2ccccc2)n1CC1CCCO1 (configuration not stated), CCOCCCNC(=O)C(NC(=O)c1ccccc1O)c1ccc(C)cc1 (configuration not stated), COc1ccc(Nc2nc(N)c([N+](=O)[O-])c(N3CCCC3)n2)cc1, CS(=O)(=O)c1ccc(Cl)c(NC(=O)CSc2nncn2-c2ccccc2)c1, c1ccc(CSCc2ccccc2)cc1, O=C(Nc1ccc(Cl)c(Cl)c1)N[C@@H]1CC[C@@H](CCn2cc(C3CCCCC3)nn2)O[C@H]1CO, CCOc1ccc(NC(=O)CCc2nnc3ccc(N4CCC(C)CC4)nn23)cc1, Cc1csc(SCc2nc3scc(-c4ccccc4)c3c(=O)[nH]2)n1, CC(C)(C)c1ccc2c(c1)C(c1ccc3c(c1)OCO3)CC(=O)O2 (configuration not stated), Cc1ccccc1Nc1c(-c2cccnc2)nc2ccc(Br)cn12, CC1(CCC(=O)N2CCCC(N3CCN(c4ccc(F)cc4)CC3)C2)CC1 (configuration not stated), C=CCn1c(C)cc(C(=O)CSc2nnc(C3CC3)n2C2CC2)c1C, c1ccc(-c2sc3ccccc3c2-c2ccc(OCCN3CCCCC3)cc2)cc1, CN(C(=O)COC(=O)CSc1ccc(C(N)=O)cc1[N+](=O)[O-])C1CCCCC1, CC(C)OCCCNC(=O)c1ccc(CS(=O)(=O)c2cccc(C(F)(F)F)c2)o1, COc1ccc(C(=O)Nc2cccc3ccccc23)cc1, CCS(=O)(=O)N1CCN(c2ccc([N+](=O)[O-])c(NCC3CCCO3)c2)CC1 (configuration not stated), Cc1nn(S(=O)(=O)c2ccc(Cl)cc2)c(C)c1Sc1ccc([N+](=O)[O-])cc1, C[C@@H]1CN([C@@H](C)CO)C(=O)c2cc(NC(=O)Nc3cccc4ccccc34)ccc2O[C@@H](C)CCCCO[C@@H]1CN(C)C(=O)CCCN(C)C, O=C(COC(=O)C1CC2C=CC1C2)NCCc1ccccc1 (configuration not stated), O=C(CN1CCCCC1)Nc1ccccc1-c1ccccc1, CN(Cc1ccc(Cl)s1)C(=O)CNC(=O)CNC(=O)c1ccc(Cl)cc1Cl, Cn1c(SCC(=O)Nc2ccccc2-c2ccccc2)nnc1-c1ccco1, O=C(CCCOc1ccccc1)NCCc1nc2ccccc2[nH]1, O=C(Cc1cccc(NC(=O)C2CCN(C(=O)C3CCCCC3)CC2)c1)Nc1cccc(C(=O)N2CCCC2)c1, COc1ccc(-c2noc(=O)n2Cc2ccccc2Cl)cc1, CN1CCSc2ccc(C(=O)Nc3cccc(F)c3)cc21, CC(C)c1ccc(-c2nc3ccccc3s2)cc1, Cc1ccc(-n2cc(CNCCN3CCOC3=O)c(-c3ccc(F)cc3)n2)cc1, Cc1ccc(NC(=O)c2ccc3ncsc3c2)cc1S(=O)(=O)N(C)C, CN(Cc1ccc([N+](=O)[O-])cc1)c1ccccc1, COc1ccc(CN2CCNC(=O)C2CC(=O)NCCCC2CCCC2)c(C)c1C (configuration not stated), O=C1CCCCC1Nc1ccc(Br)cc1 (configuration not stated), C[C@@H]1CCCCO[C@@H](CN(C)C)[C@@H](C)CN([C@H](C)CO)C(=O)c2cc(NC(=O)Nc3cccc4ccccc34)ccc2O1, COc1ccc(NC(=O)CSc2n[nH]c(-c3ccncc3)n2)c([N+](=O)[O-])c1, Brc1ccc(Nc2ncnc3[nH]ncc23)cc1, Cc1cccc(-c2ccc([C@@H]3[C@@H](CO)N4CCCCN(S(=O)(=O)c5ccccc5C)C[C@H]34)cc2)c1, C[C@@H]1CN([C@@H](C)CO)S(=O)(=O)c2ccc(Br)cc2O[C@H]1CN(C)C(=O)c1ccccc1, Cc1cc(C)c(OCCN(C)Cc2ccccc2)c(Br)c1, C[C@@H](Nc1nc(-c2ccccc2)nc2c1oc1ccccc12)C(=O)O, CCOC(=O)c1ccc(NC(=O)c2ccc(OC(C)C)c(OC)c2)cc1, O=C(C[n+]1ccc(Cc2ccccc2)cc1)Nc1ccc([N+](=O)[O-])cc1Cl, O=C(OCC1COc2ccccc2O1)c1ccccc1F (configuration not stated), O=C(Nc1ccc(-c2nnc3n2CCCCC3)cc1)c1cc2ccccc2o1, COc1ccc(NC(=O)c2cccc(Oc3ccc([N+](=O)[O-])cc3Cl)c2)cc1, COc1cccc(NC(=O)c2ccc(-c3ccc([N+](=O)[O-])cc3)o2)c1, O=C1CSC(c2cccnc2)N1Cc1ccc(Cl)c(Cl)c1 (configuration not stated), COc1ccccc1NC(=O)N1CCCCN2[C@@H](CO)[C@H](c3ccc(C#Cc4ccccc4)cc3)[C@@H]2C1, C#CC(C)(C)NC(=O)c1ccc(-c2ccccc2F)cc1, CS(=O)(=O)Nc1ccccc1C(=O)NCCSc1ccccc1, COc1ccc(-c2cc(C(=O)O)nc3ccc4ccccc4c23)cc1OC, Oc1ccc(-c2csc(Nc3ncccn3)n2)cc1, CN(C)S(=O)(=O)c1ccc2oc(SCC(=O)NCC(F)(F)F)nc2c1
